Experimental data taken from the supplement of paper PMC10849652.
Targets with a hit are over-represented here; the source holds about 7,900 in all. About 0.6% of all pairs of compound and target were hits. Values without a mark were called inactive.

Experiments:
Test in all cases: log2 fold change, soluble protein after heating vs DMSO (PISA); higher = thermal stabilisation; K562 cells, 10 uM, 30 min; active = over 0.2 and 3.5 SD of the protein, either way, in both replicates (recomputed)
[1] = compound: CC1=C(C=C(C=C1)NC(=O)C2=CC(=CC=C2)C(C)(C)C#N)NC3=CC4=C(C=C3)N=CN(C4=O)C
Outline: (§1)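 K562 cells (2×10^6 cells/mL) were treated with 10 μM compound for 30 min, and aliquots were heated for 3 min over 48°C-58°C. Pooled aliquots were extracted in PBS with 0.5% NP-40 at 4°C, and the supernatant after 21,000xg for 90 min was measured by TMTpro 16plex LC-MS/MS with channel sums equalised. Reported thermal stability, relative to control samples and from duplicates, is a log2 fold change.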

[2] = compound: CC1=C(C=C(C=C1)NC(=O)C2=CC(=CC=C2)N(C)C)NC(=O)C3=CC=C(C=C3)O
Outline: as §1

[3] = compound: CC1=CC=C(C=C1)SC2=C3C=C(SC3=CN=C2)C(=O)N
Outline: as §1

[4] = compound: CC1=NC(=CC=C1)C2=C(N=C(N2)C(C)(C)C)C3=CC4=NC=CN=C4C=C3
Outline: as §1

Nexturastat A = compound: CCCCN(Cc1ccc(C(=O)NO)cc1)C(=O)Nc1ccccc1 [Nexturastat A]
Outline: as §1

vemurafenib = compound: CCCS(=O)(=O)Nc1ccc(F)c(C(=O)c2c[nH]c3ncc(-c4ccc(Cl)cc4)cc23)c1F [vemurafenib]
Outline: as §1

[5] = compound: CCCS(=O)(=O)Nc1ccc(F)c(C(=O)c2c[nH]c3ncc(Cl)cc23)c1F
Outline: as §1

[6] = compound: CCCc1cc(C)[nH]c(=O)c1CNC(=O)c1cc(-c2ccnc(N3CCN(C)CC3)c2)cc2c1cnn2C(C)C
Outline: as §1

givinostat = compound: CCN(CC)Cc1ccc2cc(COC(=O)Nc3ccc(C(=O)NO)cc3)ccc2c1 [givinostat]
Outline: as §1

barasertib = compound: CCN(CCCOc1ccc2c(Nc3cc(CC(=O)Nc4cccc(F)c4)[nH]n3)ncnc2c1)CCOP(=O)(O)O [barasertib]
Outline: as §1

[7] = compound: CC[C@@H]1C(=O)N(C)c2cnc(Nc3ccc(C(=O)NC4CCN(C)CC4)cc3OC)nc2N1C1CCCC1
Outline: as §1

volasertib = compound: CC[C@@H]1C(=O)N(C)c2cnc(Nc3ccc(C(=O)N[C@H]4CC[C@H](N5CCN(CC6CC6)CC5)CC4)cc3OC)nc2N1C(C)C [volasertib]
Outline: as §1

[8] = compound: CC[C@H](C)N1C=C(C2=C(C=C(C=C21)C3=CN=C(C=C3)N4CCNCC4)C(=O)NCC5=C(C=C(NC5=O)C)C)C
Outline: as §1

epoxomicin = compound: CC[C@H](C)[C@@H](C(=O)N[C@@H]([C@@H](C)O)C(=O)N[C@@H](CC(C)C)C(=O)[C@]1(CO1)C)NC(=O)[C@H]([C@@H](C)CC)N(C)C(=O)C [epoxomicin]
Outline: as §1

[9] = compound: CCn1c(C(=O)N(C2CC2)C2CC2)cc2c3c(ncn3C)c(Nc3cc(C)n(C)n3)nc21
Outline: as §1

[10] = compound: CCn1cc(-c2ccnc3[nH]c(-c4cccc(CN(C)C)c4)cc23)c(-c2ccc(NC(=O)N(C)C)cc2)n1
Outline: as §1

[11] = compound: CN(C)CC(=O)Nc1ccc2[nH]c(=O)c3ccccc3c2c1
Outline: as §1

rosiglitazone = compound: CN(CCOC1=CC=C(C=C1)C[C@H]2C(=O)NC(=O)S2)C3=CC=CC=N3 (racemic) [rosiglitazone]
Outline: as §1

[12] = compound: CN1C2=C(C3=C1C(=O)N(N=C3)CC4=CC(=CC=C4)N)SC(=C2)S(=O)C
Outline: as §1

[13] = compound: CN1CCC(CNc2ccc3ncc(-c4cccc(OC(F)(F)F)c4)n3n2)CC1
Outline: as §1

Chain of UniProt Q8N5Y8 (Q8N5Y8 whole entry, looked up): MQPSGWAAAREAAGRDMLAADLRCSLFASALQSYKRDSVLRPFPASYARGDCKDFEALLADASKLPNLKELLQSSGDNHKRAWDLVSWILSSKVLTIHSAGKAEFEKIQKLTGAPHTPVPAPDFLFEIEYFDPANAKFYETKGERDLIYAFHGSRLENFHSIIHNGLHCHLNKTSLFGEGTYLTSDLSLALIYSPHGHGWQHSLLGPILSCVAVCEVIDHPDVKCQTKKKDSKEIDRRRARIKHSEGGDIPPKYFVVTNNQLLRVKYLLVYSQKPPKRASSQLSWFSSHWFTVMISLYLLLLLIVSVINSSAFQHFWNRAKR
Chain of UniProt O94806 (O94806 whole entry, looked up): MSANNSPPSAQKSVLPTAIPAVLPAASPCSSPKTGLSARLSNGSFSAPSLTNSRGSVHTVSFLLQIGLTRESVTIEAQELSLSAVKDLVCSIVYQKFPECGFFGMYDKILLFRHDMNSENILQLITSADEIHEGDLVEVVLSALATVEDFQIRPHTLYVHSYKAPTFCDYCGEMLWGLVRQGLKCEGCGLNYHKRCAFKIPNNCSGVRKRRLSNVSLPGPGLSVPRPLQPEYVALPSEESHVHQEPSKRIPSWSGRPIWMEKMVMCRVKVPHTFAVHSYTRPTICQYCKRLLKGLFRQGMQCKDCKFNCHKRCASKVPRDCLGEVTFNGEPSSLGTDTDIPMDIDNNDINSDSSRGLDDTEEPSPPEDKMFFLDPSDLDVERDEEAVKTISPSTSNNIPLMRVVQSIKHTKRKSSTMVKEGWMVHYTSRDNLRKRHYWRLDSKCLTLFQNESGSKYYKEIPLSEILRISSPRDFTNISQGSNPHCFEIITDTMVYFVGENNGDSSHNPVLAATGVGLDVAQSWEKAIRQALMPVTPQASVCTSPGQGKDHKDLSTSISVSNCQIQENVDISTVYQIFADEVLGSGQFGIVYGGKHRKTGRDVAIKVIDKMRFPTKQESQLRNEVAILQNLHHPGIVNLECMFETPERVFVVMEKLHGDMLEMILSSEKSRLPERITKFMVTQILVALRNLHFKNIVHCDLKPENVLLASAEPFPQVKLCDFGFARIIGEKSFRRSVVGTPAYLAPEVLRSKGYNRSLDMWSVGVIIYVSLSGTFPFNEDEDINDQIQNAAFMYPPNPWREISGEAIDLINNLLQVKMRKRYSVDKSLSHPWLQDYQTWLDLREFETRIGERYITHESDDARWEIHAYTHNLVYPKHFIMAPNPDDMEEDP
Chain of UniProt Q99460 (Q99460 whole entry, looked up): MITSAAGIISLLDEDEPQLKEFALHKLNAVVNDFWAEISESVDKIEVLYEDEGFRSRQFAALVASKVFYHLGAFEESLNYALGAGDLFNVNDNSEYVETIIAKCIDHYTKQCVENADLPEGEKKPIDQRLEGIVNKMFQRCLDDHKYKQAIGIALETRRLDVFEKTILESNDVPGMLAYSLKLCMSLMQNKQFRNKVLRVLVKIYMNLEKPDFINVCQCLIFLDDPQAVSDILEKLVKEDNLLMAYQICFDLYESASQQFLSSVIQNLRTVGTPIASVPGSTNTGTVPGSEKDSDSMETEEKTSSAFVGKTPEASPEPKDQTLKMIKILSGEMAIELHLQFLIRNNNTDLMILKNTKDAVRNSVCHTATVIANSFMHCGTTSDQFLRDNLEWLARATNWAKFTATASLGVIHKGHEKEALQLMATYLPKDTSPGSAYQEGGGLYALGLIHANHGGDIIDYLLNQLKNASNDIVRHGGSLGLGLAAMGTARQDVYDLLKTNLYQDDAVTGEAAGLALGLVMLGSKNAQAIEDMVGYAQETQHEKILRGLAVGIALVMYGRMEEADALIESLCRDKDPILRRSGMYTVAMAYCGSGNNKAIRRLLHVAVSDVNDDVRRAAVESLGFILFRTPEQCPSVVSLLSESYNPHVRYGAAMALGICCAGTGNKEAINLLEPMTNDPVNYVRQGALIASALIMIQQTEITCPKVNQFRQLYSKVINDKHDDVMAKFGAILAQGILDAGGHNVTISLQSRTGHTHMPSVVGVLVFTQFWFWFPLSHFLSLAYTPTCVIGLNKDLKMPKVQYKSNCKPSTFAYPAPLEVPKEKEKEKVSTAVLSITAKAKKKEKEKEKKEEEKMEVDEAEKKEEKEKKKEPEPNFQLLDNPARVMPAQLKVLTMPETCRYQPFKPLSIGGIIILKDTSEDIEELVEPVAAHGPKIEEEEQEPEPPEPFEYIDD
Chain of UniProt P40425 (P40425 whole entry, looked up): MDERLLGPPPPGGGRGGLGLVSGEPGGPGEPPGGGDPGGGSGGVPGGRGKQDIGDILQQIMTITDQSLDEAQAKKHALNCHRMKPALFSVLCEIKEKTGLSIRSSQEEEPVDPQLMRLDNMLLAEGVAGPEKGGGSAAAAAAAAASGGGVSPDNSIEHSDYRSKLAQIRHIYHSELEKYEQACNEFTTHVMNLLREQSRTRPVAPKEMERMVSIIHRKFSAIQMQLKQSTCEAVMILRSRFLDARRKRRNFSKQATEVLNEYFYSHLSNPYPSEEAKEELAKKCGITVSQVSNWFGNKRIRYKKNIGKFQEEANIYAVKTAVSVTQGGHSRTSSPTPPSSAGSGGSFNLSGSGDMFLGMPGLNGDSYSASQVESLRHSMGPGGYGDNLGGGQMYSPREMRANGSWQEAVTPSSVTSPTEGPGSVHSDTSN
Chain of UniProt Q8IV08 (Q8IV08 whole entry, looked up): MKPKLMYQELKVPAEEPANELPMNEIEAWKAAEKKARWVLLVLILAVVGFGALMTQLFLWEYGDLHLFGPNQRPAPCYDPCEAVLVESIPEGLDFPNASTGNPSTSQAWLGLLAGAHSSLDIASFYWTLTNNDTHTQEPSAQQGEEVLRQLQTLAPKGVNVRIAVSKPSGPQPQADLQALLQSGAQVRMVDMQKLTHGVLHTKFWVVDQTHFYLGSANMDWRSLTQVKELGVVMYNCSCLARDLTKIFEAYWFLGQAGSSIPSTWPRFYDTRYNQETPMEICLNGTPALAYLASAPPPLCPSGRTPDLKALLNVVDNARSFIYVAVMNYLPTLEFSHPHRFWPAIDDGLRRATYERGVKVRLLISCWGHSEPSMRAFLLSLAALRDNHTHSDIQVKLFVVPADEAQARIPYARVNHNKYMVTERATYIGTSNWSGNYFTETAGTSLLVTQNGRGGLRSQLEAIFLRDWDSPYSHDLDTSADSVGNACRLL
Chain of UniProt Q16822 (Q16822 whole entry, looked up): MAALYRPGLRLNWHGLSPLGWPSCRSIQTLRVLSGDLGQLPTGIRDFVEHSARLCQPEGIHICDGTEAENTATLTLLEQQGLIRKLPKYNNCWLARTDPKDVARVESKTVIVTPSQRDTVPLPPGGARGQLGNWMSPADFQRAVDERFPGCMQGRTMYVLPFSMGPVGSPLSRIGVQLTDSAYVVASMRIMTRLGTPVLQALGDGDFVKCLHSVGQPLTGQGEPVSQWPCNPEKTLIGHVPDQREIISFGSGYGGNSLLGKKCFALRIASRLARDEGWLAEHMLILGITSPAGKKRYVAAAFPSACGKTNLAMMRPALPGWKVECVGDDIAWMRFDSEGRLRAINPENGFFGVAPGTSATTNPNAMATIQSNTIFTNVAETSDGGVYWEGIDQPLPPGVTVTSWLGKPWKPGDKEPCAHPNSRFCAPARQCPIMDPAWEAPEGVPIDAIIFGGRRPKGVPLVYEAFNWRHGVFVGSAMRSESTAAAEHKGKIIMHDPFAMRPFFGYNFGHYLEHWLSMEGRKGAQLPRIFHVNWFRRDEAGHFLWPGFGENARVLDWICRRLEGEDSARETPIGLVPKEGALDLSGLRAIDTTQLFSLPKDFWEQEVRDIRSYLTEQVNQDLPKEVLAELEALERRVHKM
Chain of UniProt Q15111 (Q15111 whole entry, looked up): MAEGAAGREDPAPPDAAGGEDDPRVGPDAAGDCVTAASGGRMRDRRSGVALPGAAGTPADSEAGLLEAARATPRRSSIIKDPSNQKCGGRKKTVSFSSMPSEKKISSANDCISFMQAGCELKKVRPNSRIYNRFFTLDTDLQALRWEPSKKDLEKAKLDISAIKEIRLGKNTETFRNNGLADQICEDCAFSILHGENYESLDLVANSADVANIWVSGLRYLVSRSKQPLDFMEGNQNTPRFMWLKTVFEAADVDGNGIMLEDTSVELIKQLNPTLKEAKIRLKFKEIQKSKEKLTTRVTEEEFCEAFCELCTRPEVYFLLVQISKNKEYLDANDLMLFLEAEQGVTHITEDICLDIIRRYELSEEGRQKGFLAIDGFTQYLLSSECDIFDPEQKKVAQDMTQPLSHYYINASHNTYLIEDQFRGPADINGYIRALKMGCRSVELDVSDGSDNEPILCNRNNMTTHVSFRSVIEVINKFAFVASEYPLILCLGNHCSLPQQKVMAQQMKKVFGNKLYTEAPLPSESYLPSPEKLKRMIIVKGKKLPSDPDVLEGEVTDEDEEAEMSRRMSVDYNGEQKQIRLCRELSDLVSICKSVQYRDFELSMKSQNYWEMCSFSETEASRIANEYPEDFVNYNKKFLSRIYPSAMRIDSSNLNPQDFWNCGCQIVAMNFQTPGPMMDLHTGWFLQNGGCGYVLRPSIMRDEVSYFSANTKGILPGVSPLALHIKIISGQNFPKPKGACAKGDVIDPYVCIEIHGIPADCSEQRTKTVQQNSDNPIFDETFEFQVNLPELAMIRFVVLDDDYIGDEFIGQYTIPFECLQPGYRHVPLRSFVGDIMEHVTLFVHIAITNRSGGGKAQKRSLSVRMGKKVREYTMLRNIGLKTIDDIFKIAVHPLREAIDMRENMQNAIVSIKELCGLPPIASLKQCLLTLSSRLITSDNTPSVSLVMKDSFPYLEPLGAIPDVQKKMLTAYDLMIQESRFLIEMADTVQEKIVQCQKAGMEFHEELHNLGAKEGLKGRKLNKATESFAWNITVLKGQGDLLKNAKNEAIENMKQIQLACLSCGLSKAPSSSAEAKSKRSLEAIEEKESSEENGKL

Target | log2 fold change [1] | log2 fold change [2] | log2 fold change [3] | log2 fold change [4] | log2 fold change (Nexturastat A) | log2 fold change (vemurafenib) | log2 fold change [5] | log2 fold change [6] | log2 fold change (givinostat) | log2 fold change (barasertib) | log2 fold change [7] | log2 fold change (volasertib) | log2 fold change [8] | log2 fold change (epoxomicin) | log2 fold change [9] | log2 fold change [10] | log2 fold change [11] | log2 fold change (rosiglitazone) | log2 fold change [12] | log2 fold change [13]
PSMD1 (UniProt Q99460) | 0.06 | 0.021 | -0.001 | -0.011 | 0.055 | -0.041 | -0.049 | 0.05 | -0.046 | -0.036 | 0.042 | 0.146 | -0.001 | -0.278 | 0.015 | 0.028 | -0.005 | -0.026 | 0.043 | 0.059
PLD3 (UniProt Q8IV08) | 0.002 | 0.012 | 0.034 | 0.018 | -0.081 | -0.007 | 0.019 | -0.028 | -0.072 | -0.013 | -0.369 (active) | -0.437 (active) | -0.038 | 0.041 | 0.052 | 0.035 | 0.014 | -0.007 | -0.027 | -0.488 (active)
PECAM1 (UniProt P16284) | -0.092 | -0.019 | -0.013 | -0.113 | 0.068 | -0.049 | 0.004 | -0.015 | 0.01 | 0.028 | 0.116 | 0.061 | -0.019 | -0.027 | 0.022 | -0.106 | 0.027 | 0.014 | -0.067 | 0.168
PLCL1 (UniProt Q15111) | 0.056 | -0.061 | – | 0.03 | 0.253 | 0.068 | – | 0.159 | 0.21 | 0.205 | -0.018 | – | 0.232 | -0.034 | -0.206 | 0.311 | 0.035 | -0.128 | – | -0.094
PARP16 isoform 3 (UniProt Q8N5Y8) | 0.066 | – | 0.298 (active) | 0 | 0.022 | -0.06 | 0.132 | -0.016 | 0.04 | 0.032 | 0.103 | -0.025 | 0.067 | 0.029 | 0.006 | -0.252 (active) | 0.061 | 0.09 | -0.008 | 0.096
PCK2 (UniProt Q16822) | -0.002 | -0.064 | -0.008 | 0.045 | -0.065 | -0.006 | 0.002 | 0.014 | -0.13 | 0.011 | 0.012 | -0.076 | 0.033 | 0.059 | 0.016 | -0.07 | 0 | 0.011 | -0.094 | 0.027
PBX2 (UniProt P40425) | 0.049 | 0.001 | 0.089 | 0.165 | 0.072 | 0.099 | 0.136 | 0.026 | 0.138 | 0.03 | – | -0.251 | 0.025 | 0.123 | -0.03 | -0.009 | 0.023 | 0.052 | -0.056 | 0.024
PRKD3 (UniProt O94806) | 0.096 | -0.052 | – | -0.012 | – | 0.294 | – | 0.115 | -0.008 | 0.086 | – | – | – | – | -0.033 | -0.125 | 0.059 | 0.192 | -0.002 | -0.418
PRKCG (UniProt P05129) | 0.085 | -0.117 | -0.058 | 0.021 | -0.08 | -0.041 | 0.034 | 0.019 | -0.316 | -0.094 | -0.253 | -0.062 | 0.058 | 0.086 | -0.078 | -0.117 | 0.058 | 0.044 | 0.093 | -0.176
